Some test systems named below: NCI-H23 lung; NCI-H226 lung; NCI-H322M lung; HOP-62 NSCLC; NCI-H460 lung; HOP-92 NSCLC; NCI-H522 lung; A549/ATCC NSCLC; 786-0 renal; COLO 205 colon.
Holding throughout (experiment): NCI-60 one-dose screen, 48 h (100 = growth as untreated, 0 = no growth, -100 = all killed)
What all share (details): 10 µM

The panel holds about 83,000 compounds, 20% with a hit somewhere; the sample as a whole holds those more often.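 Activity criterion: percent growth below 10, measured after cells in 96-well plates were exposed to a single compound concentration for 48 hours.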 A number with no mark means an inactive call. Active and inactive are the calls of the source.

Consider `O=C(c1ccc(Cl)cc1)C1[C@H](c2ccccc2Br)[C@@H](c2ccccc2)NC12C(=O)Nc1ccc(Br)cc12` (stereo not given in full), for which the growth in the assay with NCI-H23 lung is 3.35% (active); in the assay on NCI-H226 lung it was 12.5%; in the assay with NCI-H322M lung, 41.6%; in the assay with HOP-62 NSCLC, 31.2%; in the assay with NCI-H460 lung, 2.66% (active); in the assay with HOP-92 NSCLC, 4.57% (active). Also, the growth in the assay on NCI-H522 lung was -24.4% (active); in the assay with A549/ATCC NSCLC, 0.826% (active); with 786-0 renal it was -2.24% (active); in the assay on COLO 205 colon, -49.6% (active).

As to `O=c1nc(-c2ccccc2)cc(-c2cc3ccccc3nc2Cl)[nH]1`, the growth with NCI-H23 lung is 33.6%; with NCI-H226 lung it was 35.6%; in the assay with NCI-H322M lung it was 64.4%; in the assay on HOP-62 NSCLC, 42.5%; in the assay on NCI-H460 lung, 2.46% (active); in the assay on HOP-92 NSCLC it was 41.8%. For the same compound, the growth in the assay with NCI-H522 lung is 51.2%; in the assay on A549/ATCC NSCLC, 68.9%; in the assay on 786-0 renal, -19.8% (active); in the assay on COLO 205 colon, 45%.

Take `O=c1oc2ccccc2cc1-c1csc(N=Nc2c(O)[nH]c3ccc(Br)cc23)n1`: the growth in the assay on NCI-H23 lung is 61.5%; in the assay with NCI-H226 lung it was 58.4%; in the assay with NCI-H322M lung, 92.9%; in the assay with HOP-62 NSCLC it was 40.2%; in the assay on NCI-H460 lung, 106%; in the assay on HOP-92 NSCLC, -7.7% (active). Also, the growth is 67.4% in the assay on NCI-H522 lung, 100% in the assay on A549/ATCC NSCLC, 12.5% with 786-0 renal and 127% in the assay on COLO 205 colon.

For the compound `COc1cccc(COc2ccc(/C=C3\Oc4cc(O)ccc4C3=O)cc2)c1`, the growth with NCI-H23 lung is 46.7%; with NCI-H226 lung it was 51.3%; in the assay on NCI-H322M lung it was 89.4%; in the assay on HOP-62 NSCLC, 17.6%; in the assay with NCI-H460 lung it was 27.4%; in the assay on HOP-92 NSCLC, 16.3%. Further, the growth was 35.9% in the assay with NCI-H522 lung, 71.4% in the assay with A549/ATCC NSCLC, -58% (active) in the assay with 786-0 renal and 113% in the assay with COLO 205 colon.

Regarding `Brc1ccc(/C=N/Nc2ncnc3sc4c(c23)CCN(Cc2ccccc2)C4)cc1`, the growth in the assay with NCI-H23 lung was 91.8%; in the assay with NCI-H226 lung, 3.93% (active); with NCI-H322M lung it was 94.1%; in the assay with HOP-62 NSCLC, 103%; in the assay on NCI-H460 lung it was 14%; with HOP-92 NSCLC, 67%. The growth with NCI-H522 lung is 90.4%; in the assay with A549/ATCC NSCLC, 74.2%; with 786-0 renal, 48.5%; in the assay with COLO 205 colon, 34.8%.

For `CNCc1cccc2c1OCCCCCC[C@@](C)(O)CC1(CC1)S(=O)(=O)c1ccc(cc1)-c1cnc(N)c(n1)C(=O)N2`, the growth in the assay with NCI-H23 lung was -95.4% (active); in the assay with NCI-H226 lung, -75.7% (active); with NCI-H322M lung, -96.8% (active); in the assay with HOP-62 NSCLC it was -84.3% (active); in the assay on NCI-H460 lung, -74.8% (active); in the assay on HOP-92 NSCLC, -67.8% (active). In addition, the growth in the assay with NCI-H522 lung is -87.2% (active); with A549/ATCC NSCLC, -79.5% (active); in the assay with 786-0 renal, -82.9% (active); in the assay with COLO 205 colon it was -89.9% (active).

On to `Cc1ccc(/C=C/C(=O)c2ccc(NC(=O)CSc3nnc(-c4c[nH]c5ccccc45)n3-c3ccccc3)cc2)c(C)c1`, for which the growth with NCI-H23 lung was -1.3% (active); in the assay with NCI-H226 lung, 33.1%; in the assay on NCI-H322M lung it was 75.8%; in the assay with HOP-62 NSCLC, 99.4%; in the assay on NCI-H460 lung, -35.8% (active); in the assay with HOP-92 NSCLC it was 76.8%. Also, the growth with NCI-H522 lung was 25%; in the assay on A549/ATCC NSCLC, 54.3%; with 786-0 renal, 65.8%; in the assay with COLO 205 colon it was 70.5%.

`CC1(c2ccccc2)NC(=O)N(CC(=O)Nc2ccc(C(=O)/C=C/C=C/c3ccccc3)cc2)C1=O` (stereo not given): the growth with NCI-H23 lung was 73.4%; in the assay on NCI-H226 lung, 57.2%; with NCI-H322M lung it was 73.9%; in the assay on HOP-62 NSCLC, 77.2%; with NCI-H460 lung, 73.2%; with HOP-92 NSCLC, 57.3%. In addition, the growth in the assay with NCI-H522 lung is 75.8%; in the assay with A549/ATCC NSCLC it was 58.7%; with 786-0 renal it was 7.33% (active); with COLO 205 colon, 98%.

Turning to `CC1(c2ccccc2)NC(=O)N(CC(=O)Nc2ccc(C(=O)/C=C/c3ccccc3)cc2)C1=O` (stereo not given), the growth was 65.5% in the assay with NCI-H23 lung; 45.7% with NCI-H226 lung; 90.2% with NCI-H322M lung; 85.9% in the assay on HOP-62 NSCLC; 69.4% with NCI-H460 lung; 50.7% with HOP-92 NSCLC. Besides, the growth with NCI-H522 lung was 71.4%; with A549/ATCC NSCLC, 44.3%; in the assay with 786-0 renal it was 42.6%; in the assay on COLO 205 colon, 76.4%.

In the case of `CC1=C(C(=O)OC(C)C)C(c2ccc(O)cc2)NC(=S)N1` (stereo not given), the growth with NCI-H23 lung was 98.8%; in the assay on NCI-H226 lung, 99.2%; with NCI-H322M lung, 102%; with HOP-62 NSCLC, 104%; in the assay on NCI-H460 lung, 124%; in the assay on HOP-92 NSCLC, 112%. Besides, the growth with NCI-H522 lung was 93.1%; in the assay with A549/ATCC NSCLC, 109%; in the assay on 786-0 renal, 95.7%; in the assay with COLO 205 colon, 119%.

On to `CN1C(=O)/C(=C/c2nccs2)SC1=S`, for which the growth in the assay on NCI-H23 lung was 80.8%; in the assay on NCI-H226 lung, 87.2%; in the assay with NCI-H322M lung it was 83.7%; in the assay with HOP-62 NSCLC, 111%; in the assay on NCI-H460 lung it was 91%; in the assay with HOP-92 NSCLC, 92.4%. Moreover, the growth is 77.7% with NCI-H522 lung, 98.5% in the assay on A549/ATCC NSCLC, 105% with 786-0 renal and 119% with COLO 205 colon.

For `COc1ccc(-c2ccc(/C=N/NC(=O)c3[nH]c4ccc(Br)cc4c3-c3ccccc3)s2)cc1`, the growth was 68.8% with NCI-H23 lung; 105% in the assay with NCI-H226 lung; 92.3% in the assay with NCI-H322M lung; 96.1% with HOP-62 NSCLC; 27.7% with NCI-H460 lung; 120% in the assay with HOP-92 NSCLC. In addition, the growth with NCI-H522 lung is 82.9%; in the assay with A549/ATCC NSCLC, 71.9%; in the assay with 786-0 renal, 112%; in the assay with COLO 205 colon, 97.6%.

For the compound `O=C(NO)c1ccc(CNC(=O)[C@H]2Cc3c([nH]c4ccccc34)[C@H](c3ccccc3)N2)cc1`, the growth was 34% in the assay on NCI-H23 lung; 64.2% in the assay with NCI-H226 lung; 43.2% in the assay on NCI-H322M lung; 18.7% in the assay with HOP-62 NSCLC; 27.7% in the assay with NCI-H460 lung; -2.26% (active) with HOP-92 NSCLC. Also, the growth with NCI-H522 lung was -8.88% (active); in the assay with A549/ATCC NSCLC, 50.6%; in the assay with 786-0 renal, 53.9%; in the assay on COLO 205 colon, -55.5% (active).

The values are drawn from PubChem BioAssay (NCI).
